Bioassay records from PubChem.
A selection: hits, their analogues and other compounds. The true share with any hit is near 7.1%.
M1 ag = M1 muscarinic receptor agonists, primary screen, CHO-M1 cells, Fluo-4 calcium, agonist mode | Muscarinic acetylcholine receptor M1 | Fluo-4 calcium fluorescence; stronger effect = higher value | B-score at 10 µM | hit rate 3% among 64,000;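 active = fluorescence rise, raw or as B-score row- and column-corrected plate score, outside the 99.7% band of its plate's samples, either direction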
Cav32 inh = Cav3.2 calcium influx blockers – cell-based, Fluo-4 calcium fluorescence, FDSS, MLSMR library, primary screen | hit rate 4% among 100,000 | Voltage-dependent T-type calcium channel subunit alpha-1H (Homo sapiens), O95180 | Cav3.2-expressing cells; stronger effect = lower value | B-score at 10 µM;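 active = single-dose well whose peak fluorescence ratio is a statistical outlier from its plate by either plate-standardised score or position-corrected B-score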
M1 antagonist = antagonists of rat M1 muscarinic receptor; Muscarinic acetylcholine receptor M1 (Rattus norvegicus), P08482; CHO-M1 cells, Fluo-4 calcium, ACh EC80 antagonist mode; stronger effect = lower value; B-score at 10 µM; hit rate 3.4% among 64,000;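 active = calcium fluorescence response, raw or row-and-column corrected B-score, differing from the plate sample mean either way at a set confidence level, mostly lower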
Pyk2 oligo antag = antagonists of Pyk2 self-association, primary screen, Q293 cells, FERM NanoBiT luminescence, HTS; hit rate 0.83% among 99,000; stronger effect = lower value; Protein-tyrosine kinase 2-beta (Homo sapiens), Q14289; z-score (the deposit names both 25 µM and 10 µM); AID 1347419, 2020;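 active = Z-score of -3 or lower, scaled per plate to the spread of control and sample wells; inactive = z-score above -3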;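 also: negative z-score means lost luminescence so less FERM oligomerization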
M1 antag conf = rat M1 muscarinic receptor antagonists, confirmation, CHO cells, Fluo-4 calcium, duplicate | shares compounds with M1 antagonist | AID 677, 2007 | ACh EC80 antagonism; stronger effect = lower value | hit rate 43% among 1,700 | calcium response (max-min fluorescence) at 10 µM;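 active = calcium response below the same-plate mean of wells given acetylcholine alone at its 80%-effect dose, minus 3 SD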;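 also: raw fluorescence intensity difference in arbitrary instrument units and not normalized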
mGluR4 antag = human mGluR4 response to M1 antagonist hits, M1 allosteric modulator project, cell-based, antagonist mode, secondary assay 1; shares compounds with M1 antagonist; CHO-mGluR4 calcium flux, Fluo-4 fluorescence, glutamate EC80; stronger effect = lower value; fluorescence response (max-min) at 10 µM; hit rate 0.9% among 1,700; AID 678, 2007;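 active = fluorescence response below the plate's average for near-maximal glutamate wells, less 3 SD of those wells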;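 also: raw unnormalized fluorescence span taken in the window right after glutamate addition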
Numbers without * were called inactive.

Results for CCCCn1c(NS(=O)(=O)c2ccc(C)cc2)c(C(=O)OCC)c2nc3ccccc3nc21 ?
Pyk2 oligo antag: -1.2

How did CN(C)CCc1nc2ccccc2c(=O)n1-c1ccccc1 do in these assays?
M1 ag: 0.84; Cav32 inh: 1.4; M1 antagonist: -6.2*; M1 antag conf: 475; mGluR4 antag: 249

What do the screens show for `CN1CCc2nc3ccc(F)cc3c(C(N)=O)c2C1`?
Cav32 inh: 0.4; Pyk2 oligo antag: 0.45

How did CCOC(=O)CCCCCNC(=O)c1c(O)[nH]c(=O)[nH]c1=O do in these assays?
Cav32 inh: -0.02

How did COc1cccc(CNC2CN3CCC2CC3)c1OC (stereo not drawn) do in these assays?
M1 ag: 0.22; Cav32 inh: -1.9; M1 antagonist: -5.1*; Pyk2 oligo antag: 0.41; M1 antag conf: 392*; mGluR4 antag: 196

Results for COc1ccc(C2NCc3ccccc3-n3cccc32)cc1 (stereo not drawn) ?
Cav32 inh: -0.15

What do the screens show for `CCCCc1nc(N2CCNCC2)c(C#N)c2c1CSC(C)(C)C2`?
M1 ag: -0.32; M1 antagonist: -9.8*; Pyk2 oligo antag: -0.43; M1 antag conf: 61*; mGluR4 antag: 220

What do the screens show for `Cc1c(C(=O)N2CCC3(CC2)OCCO3)oc2ccccc12`?
M1 ag: -0.45; Cav32 inh: 0.03; M1 antagonist: -2.3*; Pyk2 oligo antag: 0.27; M1 antag conf: 519; mGluR4 antag: 171

What do the screens show for `O=C(COc1ccc(Cl)cc1)NC1CN2CCC1CC2` (stereo not drawn)?
M1 ag: 0.59; Cav32 inh: 0.86; M1 antagonist: -16*; Pyk2 oligo antag: -0.87; M1 antag conf: 398*; mGluR4 antag: 257

How did Cc1ccccc1-n1c(C)nc2sccc2c1=O do in these assays?
Cav32 inh: 0.87; Pyk2 oligo antag: 0.39

Results for O=C(c1cc2ccccc2oc1=O)N1CCC2(CC1)OCCO2 ?
M1 ag: -0.083; Cav32 inh: 0.34; M1 antagonist: -3.7*; Pyk2 oligo antag: -0.08; M1 antag conf: 609; mGluR4 antag: 230

What do the screens show for `Cc1[nH]c2c(Cl)cccc2c1CCN`?
M1 ag: 0.22; Cav32 inh: 0.035; M1 antagonist: -2.8*; M1 antag conf: 621; mGluR4 antag: 191

How did CCOc1cccc(CNC2CN3CCC2CC3)c1 (stereo not drawn) do in these assays?
Cav32 inh: -0.016; Pyk2 oligo antag: 0.33

Results for c1ccc(C(OCCN2CCNCC2)c2ccccc2)cc1 ?
M1 ag: 0.49; Cav32 inh: -0.38; M1 antagonist: -14*; Pyk2 oligo antag: -0.26; M1 antag conf: 148*; mGluR4 antag: 219

How did CN(C)c1ccc(CN2CC=C(c3ccc(F)cc3)CC2)cc1 do in these assays?
M1 ag: -0.0039; Cav32 inh: -0.045; M1 antagonist: -5.7*; Pyk2 oligo antag: 0.82; M1 antag conf: 469*; mGluR4 antag: 237

What do the screens show for `COC(=O)C1=C(c2cc3ccccc3s2)C[C@@H]2CC[C@H]1N2C(=O)NCc1ccco1`?
Cav32 inh: -2.7

Results for CCOC(=O)/C(CCCN(CC)CC)=N\O ?
M1 ag: -0.71; Cav32 inh: 1.3; M1 antagonist: -2.9*; Pyk2 oligo antag: -0.46; M1 antag conf: 251*; mGluR4 antag: 221

What do the screens show for `O=C(COc1ccc(Cl)cc1)N1CCN(Cc2ccccc2)CC1`?
Cav32 inh: -2; Pyk2 oligo antag: -0.28

Results for O=C1CC(N2CC=C(c3ccc(F)cc3)CC2)C(=O)N1c1ccc(F)cc1 (stereo not drawn) ?
Cav32 inh: -0.032; Pyk2 oligo antag: -0.04
